Targets with a hit are over-represented here; the source holds about 8,800 in all. About 0.5% of all pairs of compound and target were hits. A number with no mark means an inactive call.
Key:
Experiment in all cases: log2 fold change, soluble protein after heating vs DMSO (PISA); higher = thermal stabilisation; K562 lysate, 10 uM; active = over 0.2 and 3.5 SD of the protein, either way, in both replicates (recomputed)
nilotinib = compound: Cc1cn(-c2cc(NC(=O)c3ccc(C)c(Nc4nccc(-c5cccnc5)n4)c3)cc(C(F)(F)F)c2)cn1 [nilotinib]
Outline: (§1)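 Soluble protein was defined as the supernatant remaining after 21,000xg for 90 min, following pooling of heated aliquots and adjustment to 0.5% NP-40 at 4°C. Before that, crude K562 extract at 1 mg/mL protein in PBS pH 7.4 with 1 mM MgCl2 was treated with 10 μM compound for 30 min and heated for 3 min across 48°C-58°C. Quantification used TMTpro 16plex LC-MS/MS with channel sums equalised, and values are log-two fold changes in thermal stability relative to solvent controls from duplicates.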

[1] = compound: Cc1nc(Nc2n[nH]c3c2CN(C(=O)N[C@H](CN(C)C)c2ccccc2)C3(C)C)c2sccc2n1
Outline: as §1

dasatinib = compound: Cc1nc(Nc2ncc(C(=O)Nc3c(C)cccc3Cl)s2)cc(N2CCN(CCO)CC2)n1 [dasatinib]
Outline: as §1

[2] = compound: Cc1ncc(-c2ccnc(Nc3ccc(S(C)(=O)=O)cc3)n2)n1C(C)C
Outline: as §1

[3] = compound: Cn1cc(-c2ccc3c(c2)CCN3C(=O)Cc2cccc(C(F)(F)F)c2)c2c(N)ncnc21
Outline: as §1

quisinostat = compound: Cn1cc(CNCC2CCN(c3ncc(C(=O)NO)cn3)CC2)c2ccccc21 [quisinostat]
Outline: as §1

tipifarnib = compound: Cn1cncc1[C@@](N)(c1ccc(Cl)cc1)c1ccc2c(c1)c(-c1cccc(Cl)c1)cc(=O)n2C [tipifarnib]
Outline: as §1

[4] = compound: NC(=O)Nc1cc(-c2cccc(F)c2)sc1C(=O)N[C@H]1CCCNC1
Outline: as §1

[5] = compound: NC(=O)c1cnc(N[C@@H]2CCCC[C@@H]2N)nc1Nc1cccc(-n2nccn2)c1
Outline: as §1

[6] = compound: NC1(c2ccc(-c3nc4ccn5c(=O)[nH]nc5c4cc3-c3ccccc3)cc2)CCC1
Outline: as §1

Sequence of UniProt Q9BQI3 (Q9BQI3 whole entry, looked up): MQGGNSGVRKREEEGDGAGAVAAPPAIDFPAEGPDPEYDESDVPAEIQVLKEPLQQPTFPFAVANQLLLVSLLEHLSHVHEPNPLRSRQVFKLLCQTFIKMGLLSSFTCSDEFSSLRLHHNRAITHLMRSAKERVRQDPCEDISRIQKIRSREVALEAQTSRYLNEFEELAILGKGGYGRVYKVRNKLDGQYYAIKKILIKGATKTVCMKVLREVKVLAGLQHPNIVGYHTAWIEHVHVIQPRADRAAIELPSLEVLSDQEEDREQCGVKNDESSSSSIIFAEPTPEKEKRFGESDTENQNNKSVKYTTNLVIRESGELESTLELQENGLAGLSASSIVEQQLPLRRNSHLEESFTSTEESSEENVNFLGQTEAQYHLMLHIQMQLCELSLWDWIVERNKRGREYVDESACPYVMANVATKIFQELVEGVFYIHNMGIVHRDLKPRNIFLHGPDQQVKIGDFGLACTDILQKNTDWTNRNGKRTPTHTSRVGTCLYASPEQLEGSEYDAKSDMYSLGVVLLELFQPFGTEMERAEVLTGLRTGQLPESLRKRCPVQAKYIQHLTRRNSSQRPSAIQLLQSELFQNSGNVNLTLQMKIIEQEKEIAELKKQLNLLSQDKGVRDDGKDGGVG
Sequence of UniProt O14893 (O14893 whole entry, looked up): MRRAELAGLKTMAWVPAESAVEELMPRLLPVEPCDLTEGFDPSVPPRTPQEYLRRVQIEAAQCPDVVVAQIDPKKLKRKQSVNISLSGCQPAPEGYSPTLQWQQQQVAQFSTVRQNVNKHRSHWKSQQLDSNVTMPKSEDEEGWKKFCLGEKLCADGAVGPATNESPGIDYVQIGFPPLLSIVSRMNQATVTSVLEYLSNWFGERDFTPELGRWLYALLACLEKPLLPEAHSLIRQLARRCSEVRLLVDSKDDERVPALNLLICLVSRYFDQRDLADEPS
Sequence of UniProt Q9NPA8 (Q9NPA8 whole entry, looked up): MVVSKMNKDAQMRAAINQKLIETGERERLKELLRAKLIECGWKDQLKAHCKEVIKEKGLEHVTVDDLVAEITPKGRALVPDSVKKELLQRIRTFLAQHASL
Sequence of UniProt Q8TAG9 (Q8TAG9 whole entry, looked up): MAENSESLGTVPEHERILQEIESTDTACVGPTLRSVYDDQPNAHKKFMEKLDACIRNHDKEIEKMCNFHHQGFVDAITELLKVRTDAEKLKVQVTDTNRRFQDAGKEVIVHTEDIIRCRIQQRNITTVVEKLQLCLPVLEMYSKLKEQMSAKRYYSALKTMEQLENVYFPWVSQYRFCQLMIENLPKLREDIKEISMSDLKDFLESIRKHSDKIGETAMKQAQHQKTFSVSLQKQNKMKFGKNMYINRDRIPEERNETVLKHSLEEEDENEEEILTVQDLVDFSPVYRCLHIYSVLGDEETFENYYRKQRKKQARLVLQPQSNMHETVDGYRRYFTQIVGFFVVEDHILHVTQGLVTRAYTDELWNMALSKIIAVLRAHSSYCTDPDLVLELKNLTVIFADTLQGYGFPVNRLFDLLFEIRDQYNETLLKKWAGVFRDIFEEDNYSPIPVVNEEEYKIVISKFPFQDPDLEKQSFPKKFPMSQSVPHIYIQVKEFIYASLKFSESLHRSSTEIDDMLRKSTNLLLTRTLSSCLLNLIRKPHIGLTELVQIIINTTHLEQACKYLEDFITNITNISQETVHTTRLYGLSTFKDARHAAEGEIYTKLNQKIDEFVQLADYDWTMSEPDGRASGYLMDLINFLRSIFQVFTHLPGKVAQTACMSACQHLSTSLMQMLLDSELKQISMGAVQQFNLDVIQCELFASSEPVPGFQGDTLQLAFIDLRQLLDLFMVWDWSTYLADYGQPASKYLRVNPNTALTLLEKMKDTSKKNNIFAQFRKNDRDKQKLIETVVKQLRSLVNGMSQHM
Sequence of UniProt Q13011 (Q13011 whole entry, looked up): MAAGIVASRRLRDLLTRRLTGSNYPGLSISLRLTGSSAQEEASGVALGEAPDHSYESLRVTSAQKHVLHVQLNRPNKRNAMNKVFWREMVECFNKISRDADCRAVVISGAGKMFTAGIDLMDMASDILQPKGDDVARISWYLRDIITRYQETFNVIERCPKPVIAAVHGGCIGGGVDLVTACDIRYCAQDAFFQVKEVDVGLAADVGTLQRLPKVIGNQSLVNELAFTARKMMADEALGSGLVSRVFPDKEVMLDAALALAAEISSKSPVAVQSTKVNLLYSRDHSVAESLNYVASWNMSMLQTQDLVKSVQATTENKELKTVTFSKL
Sequence of UniProt Q92889 (Q92889 whole entry, looked up): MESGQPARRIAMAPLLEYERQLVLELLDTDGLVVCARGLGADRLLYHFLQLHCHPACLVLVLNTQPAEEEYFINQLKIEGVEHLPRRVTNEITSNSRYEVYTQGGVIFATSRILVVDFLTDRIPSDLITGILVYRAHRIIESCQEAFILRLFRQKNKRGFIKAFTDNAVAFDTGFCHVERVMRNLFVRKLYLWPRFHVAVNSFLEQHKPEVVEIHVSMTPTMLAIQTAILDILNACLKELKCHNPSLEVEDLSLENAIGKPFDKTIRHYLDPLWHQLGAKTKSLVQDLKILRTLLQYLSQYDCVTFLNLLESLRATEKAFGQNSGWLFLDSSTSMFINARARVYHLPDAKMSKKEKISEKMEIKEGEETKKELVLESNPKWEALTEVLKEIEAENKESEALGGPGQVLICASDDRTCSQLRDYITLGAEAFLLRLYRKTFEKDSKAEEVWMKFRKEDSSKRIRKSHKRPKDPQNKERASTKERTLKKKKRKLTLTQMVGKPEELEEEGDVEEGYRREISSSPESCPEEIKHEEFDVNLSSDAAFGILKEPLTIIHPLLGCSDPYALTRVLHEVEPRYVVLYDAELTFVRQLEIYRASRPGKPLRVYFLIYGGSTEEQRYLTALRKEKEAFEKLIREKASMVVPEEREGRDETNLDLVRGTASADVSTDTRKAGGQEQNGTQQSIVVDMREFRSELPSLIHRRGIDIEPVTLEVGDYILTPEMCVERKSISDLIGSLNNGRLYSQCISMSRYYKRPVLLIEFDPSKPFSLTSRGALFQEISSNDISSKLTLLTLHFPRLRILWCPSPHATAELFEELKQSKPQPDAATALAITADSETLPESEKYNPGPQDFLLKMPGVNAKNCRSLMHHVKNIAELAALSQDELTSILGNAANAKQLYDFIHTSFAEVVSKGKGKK
Sequence of UniProt P19525 (P19525 whole entry, looked up): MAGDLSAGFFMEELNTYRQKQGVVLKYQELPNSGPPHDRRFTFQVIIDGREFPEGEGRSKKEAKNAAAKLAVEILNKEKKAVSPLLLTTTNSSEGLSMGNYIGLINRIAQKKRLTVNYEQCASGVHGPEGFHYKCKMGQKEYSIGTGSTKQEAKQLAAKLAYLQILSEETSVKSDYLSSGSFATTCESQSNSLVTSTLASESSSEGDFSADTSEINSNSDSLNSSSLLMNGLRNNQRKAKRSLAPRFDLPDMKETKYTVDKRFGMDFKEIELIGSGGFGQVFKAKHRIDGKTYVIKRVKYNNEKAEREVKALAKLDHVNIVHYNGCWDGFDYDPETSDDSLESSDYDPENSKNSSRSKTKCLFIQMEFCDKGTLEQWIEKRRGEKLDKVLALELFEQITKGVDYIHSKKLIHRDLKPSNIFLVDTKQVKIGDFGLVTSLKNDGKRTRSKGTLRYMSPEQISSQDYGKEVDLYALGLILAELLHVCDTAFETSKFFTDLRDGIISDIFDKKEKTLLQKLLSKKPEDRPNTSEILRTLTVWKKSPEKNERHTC
Sequence of UniProt Q92562 (Q92562 whole entry, looked up): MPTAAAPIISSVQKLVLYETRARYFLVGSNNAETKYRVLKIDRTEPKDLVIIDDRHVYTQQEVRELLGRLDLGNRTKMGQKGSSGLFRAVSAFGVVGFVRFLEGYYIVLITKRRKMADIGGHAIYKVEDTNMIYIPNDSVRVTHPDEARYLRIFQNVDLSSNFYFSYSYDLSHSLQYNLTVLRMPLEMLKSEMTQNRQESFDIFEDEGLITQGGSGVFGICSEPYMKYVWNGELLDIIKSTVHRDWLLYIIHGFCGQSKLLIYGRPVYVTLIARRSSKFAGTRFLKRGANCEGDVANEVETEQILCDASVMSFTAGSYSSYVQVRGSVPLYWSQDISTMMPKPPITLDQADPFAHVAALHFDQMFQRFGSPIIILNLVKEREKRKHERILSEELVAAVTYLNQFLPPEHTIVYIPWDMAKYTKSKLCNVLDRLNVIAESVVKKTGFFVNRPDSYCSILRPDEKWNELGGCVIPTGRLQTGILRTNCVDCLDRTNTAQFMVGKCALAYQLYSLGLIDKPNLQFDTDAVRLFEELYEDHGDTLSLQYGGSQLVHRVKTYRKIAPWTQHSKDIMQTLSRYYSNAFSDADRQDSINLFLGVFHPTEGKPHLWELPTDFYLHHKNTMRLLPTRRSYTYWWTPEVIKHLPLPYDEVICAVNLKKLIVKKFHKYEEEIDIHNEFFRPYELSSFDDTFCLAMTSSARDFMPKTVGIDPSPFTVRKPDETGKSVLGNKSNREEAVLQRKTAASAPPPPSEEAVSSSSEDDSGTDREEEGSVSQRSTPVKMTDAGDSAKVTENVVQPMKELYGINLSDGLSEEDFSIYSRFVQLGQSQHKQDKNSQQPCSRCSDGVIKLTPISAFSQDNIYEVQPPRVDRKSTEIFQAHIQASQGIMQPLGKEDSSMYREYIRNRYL
Sequence of UniProt P26378 (P26378 whole entry, looked up): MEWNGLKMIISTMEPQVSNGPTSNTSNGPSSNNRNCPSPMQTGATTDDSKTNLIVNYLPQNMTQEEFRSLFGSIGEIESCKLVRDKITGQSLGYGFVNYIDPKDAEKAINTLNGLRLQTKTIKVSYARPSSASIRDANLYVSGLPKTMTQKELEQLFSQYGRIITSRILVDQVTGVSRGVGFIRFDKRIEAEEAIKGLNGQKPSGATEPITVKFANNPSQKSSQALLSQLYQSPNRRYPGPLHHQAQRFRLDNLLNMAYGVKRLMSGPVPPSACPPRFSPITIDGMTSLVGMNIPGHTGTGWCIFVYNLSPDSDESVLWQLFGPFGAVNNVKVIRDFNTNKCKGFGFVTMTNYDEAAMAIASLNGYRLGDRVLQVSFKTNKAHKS

| Target | log2 fold change (nilotinib) | log2 fold change [1] | log2 fold change (dasatinib) | log2 fold change [2] | log2 fold change [3] | log2 fold change (quisinostat) | log2 fold change (tipifarnib) | log2 fold change [4] | log2 fold change [5] | log2 fold change [6] |
| --- | --- | --- | --- | --- | --- | --- | --- | --- | --- | --- |
| FDFT1 (UniProt P37268) | 0.032 | -0.048 | -0.012 | -0.037 | -0.008 | -0.014 | -0.053 | 0.005 | 0.042 | -0.025 |
| FPGT (UniProt O14772) | -0.006 | -0.004 | -0.057 | 0.029 | -0.014 | -0.105 | -0.036 | 0.046 | 0.035 | -0.03 |
| ELF2 (UniProt Q15723) | 0.032 | -0.007 | -0.105 | 0.065 | 0.068 | 0.026 | -0.043 | -0.035 | -0.02 | 0.032 |
| GIPC3 (UniProt Q8TF64) | 0.183 | -0.602 (active) | -0.071 | 0.097 | -0.009 | -0.309 | -0.067 | 0.134 | 0.045 | 0.016 |
| EIF2AK1 (UniProt Q9BQI3) | -0.006 | 0.211 | -0.027 | -0.154 | 0.078 | -0.077 | 0.007 | -0.031 | 0.062 | 0.021 |
| EMC7 (UniProt Q9NPA0) | 0.047 | -0.015 | -0.022 | 0.027 | 0.001 | -0.006 | -0.014 | -0.003 | 0.014 | -0.073 |
| EIF2AK2 (UniProt P19525) | -0.014 | 0.043 | 0.122 | 0.01 | 0.056 | -0.087 | -0.032 | 0.045 | -0.013 | -0.054 |
| GEMIN2 (UniProt O14893) | -0.019 | 0.014 | -0.03 | 0.032 | -0.033 | 0.142 | 0.059 | 0.004 | -0.039 | 0.049 |
| ESYT2 (UniProt H7BXI1) | 0.016 | -0.017 | -0.01 | 0.037 | 0.02 | 0.027 | 0.009 | -0.015 | -0.031 | -0.051 |
| ERCC4 (UniProt Q92889) | -0.047 | -0.002 | 0.01 | -0.05 | 0.033 | -0.105 | -0.007 | 0.041 | 0.027 | -0.004 |
| FECH isoform 2 (UniProt P22830) | 0.796 | 0 | 0.353 | 0.364 | 0.009 | 0.333 | -0.007 | -0.013 | 0.139 | 0.053 |
| FIG4 (UniProt Q92562) | -0.02 | 0.144 | -0.007 | 0.08 | 0.145 | 0.077 | -0.038 | 0.013 | -0.066 | 0.06 |
| G6PD isoform 2 (UniProt P11413) | 0.013 | -0.008 | 0.01 | -0.012 | -0.01 | -0.021 | 0.016 | 0.012 | -0.035 | 0.008 |
| FMNL1 isoform 3 (UniProt O95466) | -0.174 | -0.043 | -0.13 | -0.135 | 0.009 | -0.047 | -0.038 | -0.051 | 0.012 | -0.042 |
| EXTL2 (UniProt Q9UBQ6) | 0.07 | -0.085 | 0.127 | 0.081 | 0.13 | -0.146 | 0.017 | 0.035 | -0.068 | 0.003 |
| ENY2 (UniProt Q9NPA8) | -0.054 | -0.002 | 0.045 | 0.007 | 0.033 | -0.03 | 0.085 | -0.03 | -0.022 | -0.007 |
| GAPDH (UniProt P04406) | 0.045 | -0.026 | -0.001 | -0.023 | 0 | 0.114 | 0.042 | 0 | -0.019 | 0.018 |
| FYCO1 isoform 4 (UniProt Q9BQS8) | -0.02 | -0.022 | 0.011 | 0.016 | 0.031 | -0.014 | -0.012 | 0.019 | 0.015 | -0.008 |
| EXOC1 (UniProt Q9NV70) | -0.005 | 0.013 | -0.067 | 0.013 | 0.097 | 0.024 | 0.005 | 0.024 | 0.012 | -0.032 |
| ELAVL4 (UniProt P26378) | -0.07 | -0.062 | 0.006 | 0.092 | 0.039 | -0.07 | -0.06 | 0.07 | 0.01 | 0.024 |
| ECH1 (UniProt Q13011) | -0.008 | -0.019 | 0.195 | -0.003 | 0.02 | -0.008 | 0.022 | 0.001 | -0.022 | 0.193 |
| ECI2 (UniProt O75521) | 0.085 | -0.013 | 0.029 | 0.017 | -0.01 | 0.023 | -0.071 | -0.027 | -0.019 | -0.022 |
| EXOC2 (UniProt Q96KP1) | 0.009 | 0.018 | -0.041 | -0.009 | 0.022 | -0.088 | -0.022 | 0.062 | -0.003 | -0.029 |
| EEF1A1P5 (UniProt Q5VTE0) | -0.055 | 0.005 | -0.172 | -0.083 | 0.005 | -0.054 | 0.008 | 0.016 | 0.006 | -0.013 |
| FAU (UniProt E9PR30) | 0.006 | 0.001 | -0.018 | 0.005 | 0.052 | 0.002 | 0.046 | -0.055 | 0 | -0.058 |
| DTYMK (UniProt P23919) | -0.003 | 0.002 | -0.072 | -0.007 | -0.025 | -0.009 | 0.017 | 0.045 | -0.024 | -0.007 |
| EXOC6 (UniProt Q8TAG9) | -0.002 | 0.01 | -0.063 | 0.022 | 0.064 | -0.023 | -0.044 | 0.068 | 0.024 | -0.064 |
| GGT7 (UniProt Q9UJ14) | -0.061 | -0.023 | -0.083 | 0.014 | -0.012 | 0.092 | -0.008 | 0.071 | 0.007 | 0.02 |
| DVL2 (UniProt O14641) | -0.03 | -0.003 | -0.114 | 0.027 | -0.063 | -0.13 | -0.027 | 0.102 | 0.236 | -0.097 |
| DUS3L (UniProt Q96G46) | 0.008 | -0.022 | -0.019 | -0.014 | 0.004 | -0.098 | -0.017 | 0.026 | 0 | -0.021 |
